These results are taken from article PMC3218832.

Targets include RELARELA (p65 homodimer) (Homo sapiens, UniProt Q04206 1-307); p50p50 homodimer (Homo sapiens, UniProt P19838 7-356); RELB subunit;p50 subunit (Homo sapiens;Homo sapiens, UniProt Q01201;P19838 120-401;7-356).
What all share (experiment): protein binding microarray; high values mean tight binding
Settings in all cases: dsDNA, one strand shown

Another experiment concerns the target T1, p52p52 homodimer (Homo sapiens, UniProt Q00653 4-332).
T1 sequence: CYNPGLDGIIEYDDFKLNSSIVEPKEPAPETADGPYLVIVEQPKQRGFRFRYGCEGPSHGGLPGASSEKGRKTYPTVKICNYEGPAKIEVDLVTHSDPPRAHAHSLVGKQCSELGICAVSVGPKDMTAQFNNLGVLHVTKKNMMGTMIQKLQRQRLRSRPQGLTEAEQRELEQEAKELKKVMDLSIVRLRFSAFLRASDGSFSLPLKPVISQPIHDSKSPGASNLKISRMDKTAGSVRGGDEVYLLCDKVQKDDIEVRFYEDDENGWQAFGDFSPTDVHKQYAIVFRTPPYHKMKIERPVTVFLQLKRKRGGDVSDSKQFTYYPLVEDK

Experiment [1] addresses RELA (p65) subunit of heterodimer;p50 subunit (Homo sapiens;Homo sapiens, UniProt Q04206;P19838 1-307;7-356).
The target in experiment [2] is RELA (p65) subunit of heterodimer;p52 subunit (Homo sapiens;Homo sapiens, UniProt Q04206;Q00653 1-307;4-332).
The target of another experiment is T2, RELB subunit;p52 subunit (Homo sapiens;Homo sapiens, UniProt Q01201;Q00653 120-401;4-332).
T2 sequence 1: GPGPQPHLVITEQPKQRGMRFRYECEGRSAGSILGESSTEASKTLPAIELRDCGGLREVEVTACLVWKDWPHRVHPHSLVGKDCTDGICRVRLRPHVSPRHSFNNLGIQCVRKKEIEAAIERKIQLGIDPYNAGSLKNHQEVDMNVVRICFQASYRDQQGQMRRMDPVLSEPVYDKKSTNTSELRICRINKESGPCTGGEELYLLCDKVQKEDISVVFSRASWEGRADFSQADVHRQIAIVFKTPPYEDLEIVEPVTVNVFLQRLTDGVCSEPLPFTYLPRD
T2 sequence 2: T1 sequence

Experiment [3] concerns the target C-Rel subunit;p50 subunit (Homo sapiens;Homo sapiens, UniProt Q04864;P19838 1-285;7-356).
Experiment [4] deals with T3, C-Rel subunit;p52 subunit (Homo sapiens;Homo sapiens, UniProt Q04864;Q00653 1-285;4-332).
T3 sequence 1: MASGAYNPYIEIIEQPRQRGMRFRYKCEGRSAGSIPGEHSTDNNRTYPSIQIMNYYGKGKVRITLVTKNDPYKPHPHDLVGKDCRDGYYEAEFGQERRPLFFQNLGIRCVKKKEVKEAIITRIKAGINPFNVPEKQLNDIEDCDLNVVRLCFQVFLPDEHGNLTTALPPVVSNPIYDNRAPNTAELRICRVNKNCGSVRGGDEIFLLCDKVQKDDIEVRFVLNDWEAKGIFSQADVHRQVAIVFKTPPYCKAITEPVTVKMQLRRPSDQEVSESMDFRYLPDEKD
T3 sequence 2: T1 sequence

Sequence of RELARELA (p65 homodimer) (Q04206 1-307): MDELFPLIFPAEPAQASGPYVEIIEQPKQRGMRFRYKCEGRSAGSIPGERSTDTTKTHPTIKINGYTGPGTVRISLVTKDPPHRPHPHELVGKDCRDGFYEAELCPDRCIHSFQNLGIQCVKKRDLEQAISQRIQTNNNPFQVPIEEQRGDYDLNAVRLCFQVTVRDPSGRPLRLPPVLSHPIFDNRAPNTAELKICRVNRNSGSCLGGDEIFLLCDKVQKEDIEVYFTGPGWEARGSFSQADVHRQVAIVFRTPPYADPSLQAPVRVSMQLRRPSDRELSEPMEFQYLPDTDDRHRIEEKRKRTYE
Sequence of RELA (p65) subunit of heterodimer;p50 subunit (Q04206 1-307, chain 1 of 2): as the sequence (Q04206 1-307) above
Sequence of RELA (p65) subunit of heterodimer;p50 subunit (P19838 7-356, chain 2 of 2): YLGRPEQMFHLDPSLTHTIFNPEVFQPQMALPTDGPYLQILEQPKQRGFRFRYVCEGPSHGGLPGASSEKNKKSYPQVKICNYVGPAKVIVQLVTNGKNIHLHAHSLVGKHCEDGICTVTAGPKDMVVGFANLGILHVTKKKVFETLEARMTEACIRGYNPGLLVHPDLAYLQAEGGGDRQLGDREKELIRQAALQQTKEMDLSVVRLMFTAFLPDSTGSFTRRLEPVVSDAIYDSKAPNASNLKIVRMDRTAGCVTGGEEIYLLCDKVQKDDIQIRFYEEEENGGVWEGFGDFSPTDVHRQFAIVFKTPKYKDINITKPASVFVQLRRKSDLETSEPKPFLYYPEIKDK
Sequence of p50p50 homodimer (P19838 7-356): as the sequence (P19838 7-356, chain 2 of 2) above

For the sequence AGAAGATTCCT, the binding signal is 0.055 z-score with RELARELA (p65 homodimer); -1.1 z-score with p50p50 homodimer; -0.567 z-score with p52p52 homodimer; -0.642 z-score in experiment [1]; -0.681 z-score in [2]; -0.914 z-score in the experiment with RELB subunit;p50 subunit. The binding signal in the experiment with RELB subunit;p52 subunit was -0.843 z-score; in experiment [3] it was -0.495 z-score; in [4] it was -0.373 z-score.

On to AAAAAGCTCCT, for which the binding signal is -0.678 z-score with RELARELA (p65 homodimer); -1.47 z-score with p50p50 homodimer; -0.675 z-score with p52p52 homodimer; -1.01 z-score in experiment [1]; -1.04 z-score in experiment [2]; -1.17 z-score in the experiment with RELB subunit;p50 subunit. For the same sequence, the figures for the binding signal (with RELB subunit;p52 subunit; in [3]; in experiment [4]) were -1.06 z-score, -1.49 z-score and -1.07 z-score, respectively.

Turning to GGATTCCCCCT, the binding signal with RELARELA (p65 homodimer) was found to be 2.01 z-score; with p50p50 homodimer, 1.46 z-score; in the experiment with p52p52 homodimer, 2.93 z-score; in experiment [1], 2.64 z-score; in [2], 2.73 z-score; with RELB subunit;p50 subunit, 2.83 z-score. Besides, the binding signal turned out to be 2.57 z-score with RELB subunit;p52 subunit, 2.03 z-score in experiment [3] and 2.78 z-score in experiment [4].

On to GGATTTCTCCT, for which the binding signal with RELARELA (p65 homodimer) is 0.534 z-score; with p50p50 homodimer, -0.711 z-score; with p52p52 homodimer it was -0.416 z-score; in experiment [1], -0.294 z-score; in [2] it was -0.389 z-score; with RELB subunit;p50 subunit it was -0.703 z-score. The binding signal in the experiment with RELB subunit;p52 subunit was -0.78 z-score; in experiment [3], -0.477 z-score; in [4], -0.189 z-score.

GGATGAACCCT: the binding signal with RELARELA (p65 homodimer) was -0.273 z-score; in the experiment with p50p50 homodimer it was -1.25 z-score; with p52p52 homodimer, -0.595 z-score; in [1], -0.588 z-score; in experiment [2], -0.76 z-score; in the experiment with RELB subunit;p50 subunit, -0.936 z-score. Besides, the binding signal with RELB subunit;p52 subunit is -0.814 z-score; in experiment [3] it was -1.23 z-score; in [4] it was -0.571 z-score.

In the case of GAAGAGTTCCC, the binding signal with RELARELA (p65 homodimer) is 0.742 z-score; with p50p50 homodimer it was 0.281 z-score; with p52p52 homodimer, -0.0634 z-score; in experiment [1], 0.27 z-score; in [2] it was 0.0483 z-score; with RELB subunit;p50 subunit, 0.132 z-score. Moreover, the binding signal was -0.0744 z-score in the experiment with RELB subunit;p52 subunit, 0.46 z-score in experiment [3] and 0.057 z-score in [4].

As for GAATGGATCCC, the binding signal with RELARELA (p65 homodimer) was -0.423 z-score; in the experiment with p50p50 homodimer, -0.946 z-score; with p52p52 homodimer, -0.505 z-score; in [1], -0.796 z-score; in experiment [2] it was -0.763 z-score; with RELB subunit;p50 subunit, -0.777 z-score. Moreover, the values for the binding signal (in the experiment with RELB subunit;p52 subunit; in experiment [3]; in [4]) were -0.774 z-score, -1.02 z-score and -0.839 z-score, respectively.

CGGAATTTCCT: the binding signal with RELARELA (p65 homodimer) is 3.7 z-score; with p50p50 homodimer it was -0.012 z-score; with p52p52 homodimer, -0.109 z-score; in experiment [1], 1.2 z-score; in [2] it was 0.553 z-score; with RELB subunit;p50 subunit, -0.413 z-score. Moreover, the binding signal was -0.0415 z-score in the experiment with RELB subunit;p52 subunit, 0.843 z-score in experiment [3] and 0.719 z-score in [4].

GAGAGACTCCT: the binding signal in the experiment with RELARELA (p65 homodimer) is -0.455 z-score; with p50p50 homodimer, -2.14 z-score; in the experiment with p52p52 homodimer it was -0.793 z-score; in [1] it was -1.01 z-score; in experiment [2] it was -1.21 z-score; with RELB subunit;p50 subunit it was -1.19 z-score. For the same sequence, the results for the binding signal (with RELB subunit;p52 subunit; in experiment [3]; in [4]) were -1.24 z-score, -1.58 z-score and -1.02 z-score, respectively.

On to GGATTGTTCCC, for which the binding signal with RELARELA (p65 homodimer) was 0.75 z-score; in the experiment with p50p50 homodimer, -0.265 z-score; in the experiment with p52p52 homodimer, -0.233 z-score; in experiment [1], -0.0316 z-score; in [2], -0.0574 z-score; with RELB subunit;p50 subunit, -0.257 z-score. Further, the figures for the binding signal (with RELB subunit;p52 subunit; in experiment [3]; in experiment [4]) were -0.307 z-score, 0.0336 z-score and 0.152 z-score, respectively.

With CAAATTCCCCC, the binding signal with RELARELA (p65 homodimer) is 2.31 z-score; with p50p50 homodimer, 1.64 z-score; with p52p52 homodimer it was 2.63 z-score; in experiment [1], 2.41 z-score; in experiment [2], 2.32 z-score; with RELB subunit;p50 subunit it was 2.69 z-score. The binding signal turned out to be 2.35 z-score with RELB subunit;p52 subunit, 1.89 z-score in experiment [3] and 2.65 z-score in experiment [4].

GAGATTTTCCT: the binding signal is 1.17 z-score in the experiment with RELARELA (p65 homodimer); -0.538 z-score with p50p50 homodimer; -0.404 z-score with p52p52 homodimer; -0.116 z-score in experiment [1]; -0.119 z-score in experiment [2]; -0.659 z-score with RELB subunit;p50 subunit. Further, the figures for the binding signal (with RELB subunit;p52 subunit; in [3]; in [4]) were -0.507 z-score, 0.14 z-score and 0.077 z-score, respectively.

CAGGTGTTCCC: the binding signal is 0.518 z-score in the experiment with RELARELA (p65 homodimer); 0.0166 z-score with p50p50 homodimer; 0.0698 z-score in the experiment with p52p52 homodimer; -0.00537 z-score in experiment [1]; 0.153 z-score in experiment [2]; -0.0984 z-score with RELB subunit;p50 subunit. Moreover, the binding signal in the experiment with RELB subunit;p52 subunit was -0.0353 z-score; in experiment [3], 0.188 z-score; in experiment [4], 0.359 z-score.

With CGGGAAGCCCT, the binding signal with RELARELA (p65 homodimer) is 0.636 z-score; with p50p50 homodimer, -0.369 z-score; in the experiment with p52p52 homodimer, -0.0378 z-score; in experiment [1], -0.188 z-score; in experiment [2], 0.0317 z-score; with RELB subunit;p50 subunit, -0.513 z-score. Further, the binding signal with RELB subunit;p52 subunit was -0.178 z-score; in [3], -0.133 z-score; in [4], 0.19 z-score.

For the sequence GAGGTCCCCCT, the binding signal in the experiment with RELARELA (p65 homodimer) came to 0.588 z-score; with p50p50 homodimer, 1.14 z-score; with p52p52 homodimer it was 0.954 z-score; in [1], 1.63 z-score; in [2], 1.22 z-score; with RELB subunit;p50 subunit it was 1.56 z-score. Moreover, the binding signal with RELB subunit;p52 subunit worked out at 1.97 z-score; in experiment [3], 1.28 z-score; in [4], 1.05 z-score.
